# MEKK2mut PB1 HTS: signal of MEK5 binding to mutant human MEKK2 PB1 domain; actives 0.35% (n = 290,000); AID 1530; bead flow cytometry, Alexa488-MEK5 binding to MEKK2 mutant; percent response, % at 10 µM; in the data active = percent response above about 24%, passing the limit was not always enough
# UBC13 inh: inhibitors of human UBC13 polyubiquitin chain formation; inhibition, % at 20 µM; actives 0.47% (n = 330,000); TR-FRET; AID 485273; in the data active = inhibition above about 45%, passing the limit was not always enough
# Target sequence (P61088 whole entry, looked up): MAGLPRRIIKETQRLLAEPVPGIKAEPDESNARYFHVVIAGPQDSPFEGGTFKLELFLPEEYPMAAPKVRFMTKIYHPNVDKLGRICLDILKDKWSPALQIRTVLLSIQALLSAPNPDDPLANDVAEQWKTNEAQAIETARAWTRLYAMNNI
# MEKK3 PB1 HTS: modulators (inhibitors or enhancers) of MEK5 binding to human MEKK3 PB1 domain | Q99759 | actives 1.4% (n = 290,000) | binding response (% of control), % at 10 µM | bead-based flow cytometry, Alexa488-MEK5 binding to MEKK3; actives lie on both sides; 0 = blocked by unlabeled MEK5, 100 = vehicle;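 active = binding response more than 3 SD above or below the average of its plate-row segment, actives on both sides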;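 also: Alexa488 bead fluorescence after subtracting the streptavidin-only scavenger bead signal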
# MEKK2 WT-MEK5: raises or lowers MEK5 binding to wildtype human MEKK2 PB1 domain. actives 1.1% (n = 290,000). bead flow cytometry, Alexa488-MEK5 binding to MEKK2 WT; actives lie on both sides. AID 1531. Q9Y2U5. binding response (% of control), % at 10 µM; in the data active = binding response below about 67% or above about 130%
# MEKK2wt confirm: raises or lowers MEK5 binding to wildtype human MEKK2, retest; shares compounds with MEKK3 PB1 HTS; bead flow cytometry, Alexa488-MEK5 binding to MEKK2 WT; actives lie on both sides; binding response (% of control), % at 10 µM; actives 2.4% (n = 5,900); in the data active = binding response below about 16% or above about 210%; inactive = in between
# MEKK2mut confirm: signal of MEK5 binding to mutant human MEKK2, retest. shares compounds with MEKK3 PB1 HTS. bead flow cytometry, Alexa488-MEK5 binding to MEKK2 mutant. percent response, % at 10 µM. actives 2% (n = 5,900); in the data active = percent response mostly above about 71%, no sharp cut-off; inactive = mostly below about 38%;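 also: higher means compound restores mutant binding toward wildtype level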
# MEKK3-MEK5 inh: MEKK3-MEK5 PB1 inhibition, single concentration confirmation; shares compounds with MEKK3 PB1 HTS; bead flow cytometry, Alexa488-MEK5 binding to MEKK3; stronger effect = lower value; binding response (% of control), % at 10 µM; actives 1.8% (n = 5,900);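 active = binding response below 72% of control, or above a set upper limit, though filed actives all read lower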;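 also: 100% = DMSO only wells and 0% = binding blocked by excess unlabeled MEK5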
# Casp3 counter: inhibits human caspase-3 in UBC13 counter-screen; shares compounds with UBC13 inh; Recombinant caspase-3, Caspase-Glo 3/7 luminescence, 60 min; inhibition, % at 20 µM; actives 4% (n = 1,400);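 active = mean inhibition across replicates above about 26%, limit read from the data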;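 also: plate controls were DMSO with caspase-3 for no effect and DMSO wells lacking enzyme for full effect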
# Target sequence (P42574 whole entry, looked up): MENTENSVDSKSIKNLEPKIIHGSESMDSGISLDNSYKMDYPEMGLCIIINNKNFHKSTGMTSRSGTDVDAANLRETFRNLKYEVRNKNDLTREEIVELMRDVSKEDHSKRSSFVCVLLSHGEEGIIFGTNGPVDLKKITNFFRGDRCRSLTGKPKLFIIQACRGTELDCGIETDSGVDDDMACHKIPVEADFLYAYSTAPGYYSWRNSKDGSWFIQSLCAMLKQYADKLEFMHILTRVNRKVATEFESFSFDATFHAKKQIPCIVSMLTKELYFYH
# UBC13 confirm: confirmation of human UBC13 polyubiquitin inhibitors. shares compounds with UBC13 inh. UBC13 polyubiquitination, TR-FRET, biochemical. inhibition, % at 10 µM. actives 68% (n = 1,400). AID 488859; in the data active = inhibition above about 45%
# An asterisk follows results filed as active; ? = inconclusive; · = no result given; [ ] = dose if it differs, or a comment. An excerpt weighted towards active compounds, which were near 2.3% of everything screened.
SMILES,MEKK2mut PB1 HTS,UBC13 inh,MEKK3 PB1 HTS,MEKK2 WT-MEK5,MEKK2wt confirm,MEKK2mut confirm,MEKK3-MEK5 inh,others
NC(=O)c1ccc(Cn2c(C(=O)c3cc(Cl)c(N)c(Cl)c3)c3ccccc3[n+]2[O-])cc1,·,98.5*,·,·,·,·,·,Casp3 counter=0.1;UBC13 confirm=94.6*
Cc1nc(N)sc1C(=O)N/N=C/c1ccco1,1.0,72.3*,131.0*,105.0,101.0,5.0,104.0,Casp3 counter=24.6;UBC13 confirm=62.7*
Cc1cc2ccccc2n1CCNC(=O)Cc1ccccc1,-4.0,13.0,105.0,82.0,·,·,·,
CCCn1c(SCC(=O)Nc2cc(Cl)ccc2Cl)n[nH]c1=O,0.0,-2.1,103.0,99.0,·,·,·,
CCCCOc1ccc(Cl)cc1Nc1nc(NCCO)nc(N2CCCC2)n1,9.0,59.5*,110.0,141.0*,112.0,3.0,99.0,Casp3 counter=-3.5;UBC13 confirm=19.3
CCCCn1c(N)c(N(CC(C)C)C(=O)CCNC(=O)c2ccc([N+](=O)[O-])cc2)c(=O)[nH]c1=O,·,-3.2,·,·,·,·,·,
O=C(CC(=O)c1cccc([N+](=O)[O-])c1)Nc1ccccc1Cl,-13.0,-6.8,94.0,84.0,·,·,·,
O=C(NCCC1=CCCCC1)c1cc(S(=O)(=O)N2CCOCC2)ccc1F,·,2.9,·,·,·,·,·,
CC(c1ccccc1)N1C(=O)NC(NC(=O)c2cccnc2)(C(F)(F)F)C1=O (centres undefined),-3.0,0.3,0.0*[inhibitor],0.0*[inhibitor],97.0,-8.0,96.0,
OCCNCc1cc(Br)ccc1OCc1ccc(Cl)cc1Cl,35.0*,·,110.0,145.0*,127.0,17.0,105.0,
CSc1cccc(NC(=S)N2CCC(N(C)C(C)C)CC2)c1,-12.0,-2.8,50.0*[inhibitor],63.0,102.0,-4.0,101.0,
Cc1cccc(CSc2nnc(CCCCCNC(=O)OC(C)(C)C)o2)c1,30.0,5.7,138.0*,118.0,109.0,6.0,105.0,
Cc1ccccc1NC(=O)c1ccccc1N(C)S(=O)(=O)c1ccccc1,·,3.1,·,·,·,·,·,
CN(/N=C\c1ccc(O)c(O)c1)c1nc(-c2ccccc2)cc(-c2ccccc2)n1,0.0,-1.4,104.0,92.0,·,·,·,
O=C(COC(=O)c1cc(-c2cccs2)nc2ccccc12)NC1CCS(=O)(=O)C1 (centres undefined),3.0,12.2,102.0,97.0,·,·,·,
O=C(O)Cn1nc(-c2ccccc2)c2ccccc2c1=O,-1.0,6.1,100.0,97.0,·,·,·,
CCc1ccc(C(C(=O)NCCOC)N(C(=O)Cn2nnc3ccccc32)c2cccnc2)cc1 (centres undefined),5.0,-2.5,2.0*[inhibitor],2.0*[inhibitor],102.0,-1.0,101.0,
Cc1ccc(C(=O)Nc2cccnc2)cc1S(=O)(=O)N1CCOCC1,10.0,2.5,129.0*,125.0,107.0,6.0,105.0,
CC1(C)CC(=O)C2=C(C1)N1C(=C(C#N)C2c2ccccc2Cl)N=C(N)c2ccccc21 (centres undefined),-4.0,-14.7,105.0,95.0,·,·,·,
Cc1ccc(S(=O)(=O)N2CCN(C(=O)C(Cc3ccccc3)NC(=O)c3ccccc3)CC2)cc1 (centres undefined),·,0.4,·,·,·,·,·,
CC1CCCCN1CCNC(=O)c1ccc2c(=O)n(CCc3ccccc3)c(=O)[nH]c2c1 (centres undefined),·,20.8,·,·,·,·,·,
NC(N)=N/N=C/c1ccc(OCc2ccccc2)c(OCc2ccccc2)c1,116.0*,110.5*,89.0,302.0*,·,·,·,Casp3 counter=-1.2;UBC13 confirm=124.9*
Cc1cc2cc(CNC(=O)c3ccc(Br)o3)ccc2n1C,-3.0,-7.6,66.0*[inhibitor],45.0*[inhibitor],50.0,-20.0,75.0,
CC(C)Cn1cc(C(=O)NCCCN2CCCC2=O)c2c3ccccc3n(C)c2c1=O,2.0,27.5,96.0,95.0,·,·,·,
CCOC(=O)c1c(C)oc2cc(Cl)c(O)c(CN(C)C)c12,27.0,-11.8,128.0*,131.0,108.0,11.0,106.0,
SMILES,MEKK2mut PB1 HTS,UBC13 inh,MEKK3 PB1 HTS,MEKK2 WT-MEK5,MEKK2wt confirm,MEKK2mut confirm,MEKK3-MEK5 inh,others
Cc1ccc(CN2CCSc3ccc(C(=O)NC4CCN(Cc5ccccc5)CC4)cc32)cc1,46.0,62.1*,106.0,206.0*,240.0*,80.0*,110.0,Casp3 counter=1.9;UBC13 confirm=?
COc1ccc(CCNC(=O)CSc2ccc(-c3ccccc3)nn2)cc1,0.0,0.9,131.0*,104.0,99.0,-12.0,97.0,
CCC(c1nnnn1Cc1cccs1)N1CCN(C(=O)c2ccco2)CC1 (centres undefined),-13.0,12.7,0.0*[inhibitor],-1.0*[inhibitor],96.0,2.0,102.0,
CN(C(=O)c1ccc(S(=O)(=O)N2CCCC2)cc1)C1CCS(=O)(=O)C1 (centres undefined),·,-0.9,·,·,·,·,·,
CCC(=O)Nc1nc2ccc(S(C)(=O)=O)cc2s1,5.0,6.1,124.0,108.0,·,·,·,
O=c1[nH]c(=S)[nH]c(O)c1N=Nc1ccc(-c2ccccc2)cc1[N+](=O)[O-],3.0,·,96.0,-4.0*,·,·,·,
Cc1cc(C)c2oc(C(=O)Nc3nnc(C(C)C)s3)cc(=O)c2c1,2.0,-15.9,212.0*,118.0,79.0,-14.0,85.0,
O=c1oc(-c2ccc(Br)cc2)nc2ccccc12,12.0,-6.5,105.0,117.0,·,·,·,
COc1cccc(C(=O)N=c2sc3cc(S(C)(=O)=O)ccc3n2C)c1,5.0,7.0,106.0,111.0,·,·,·,
COc1cc2nc(Nc3ccc(C)c(Cl)c3)nc(N)c2cc1OC,50.0*,110.8*,105.0,181.0*,198.0,65.0,105.0,Casp3 counter=25.1*;UBC13 confirm=120.7*
CCN(CCO)C(=O)c1ccc2nc(Cc3cccc(Cl)c3)oc2c1,3.0,-12.1,106.0,108.0,·,·,·,
CCN(CC)CCCNC(=O)c1[nH]c2ccccc2c1Sc1ccc(Cl)cc1,38.0*,20.6,105.0,163.0*,167.0,46.0,106.0,
Nc1ccc2nc(-c3ccc(-c4nc5ccc(N)cc5[nH]4)cc3)[nH]c2c1,-26.0,22.6,53.0*[inhibitor],65.0*[inhibitor],81.0,-17.0,71.0*,
O=C(Cc1ccsc1)OCC(=O)c1ccccc1,·,-8.2,·,·,·,·,·,
CCCC(=O)NCc1ccc2c(c1)cc(C)n2C,-10.0,36.4,94.0,87.0,·,·,·,
CCc1c(C)nc2cc(-c3ccc(OC)c(OC)c3)nn2c1NCC1CC1,·,17.3,·,·,·,·,·,
COc1ccc(C2=C/C(=C\c3ccc(OC(C)=O)cc3)C(=O)O2)cc1,1.0,-16.7,102.0,104.0,·,·,·,
COc1ccc(C(CC(=O)N2CCOCC2)c2c(O)cc(OC)cc2OC)cc1 (centres undefined),0.0,0.1,133.0*,165.0*,102.0,4.0,96.0,

# Bioassay records as filed in PubChem BioAssay.
